Hit rate of the full screen: of about 310,000 compounds, about 17,000 (5.5%) were called active. Another 11% or so got no clear call; they are omitted. Calls follow the shape of the dose curve; as a rule, active = well fitted inhibition curve with a large enough effect; inconclusive = small, poorly fitted or top-dose-only effect, or effect the other way; inactive = no such curve, though single readings can be large or run the other way. This excerpt belongs to a sample that is enriched for actives.
molecular target: Nuclear receptor ROR-gamma (Mus musculus) (UniProt P51450); assay: qHTS for inhibitors of ROR gamma transcriptional activity; settings: Drosophila S2 Gal4-RORgamma UAS-luciferase reporter, 20 h; series mostly up to 53.6 µM; activity change, negative = inhibition: at the top concentration; also: nearly all actives have a fitted effect of over 60% in size
Sequence (P51450 whole entry, looked up, the tested form may be a part): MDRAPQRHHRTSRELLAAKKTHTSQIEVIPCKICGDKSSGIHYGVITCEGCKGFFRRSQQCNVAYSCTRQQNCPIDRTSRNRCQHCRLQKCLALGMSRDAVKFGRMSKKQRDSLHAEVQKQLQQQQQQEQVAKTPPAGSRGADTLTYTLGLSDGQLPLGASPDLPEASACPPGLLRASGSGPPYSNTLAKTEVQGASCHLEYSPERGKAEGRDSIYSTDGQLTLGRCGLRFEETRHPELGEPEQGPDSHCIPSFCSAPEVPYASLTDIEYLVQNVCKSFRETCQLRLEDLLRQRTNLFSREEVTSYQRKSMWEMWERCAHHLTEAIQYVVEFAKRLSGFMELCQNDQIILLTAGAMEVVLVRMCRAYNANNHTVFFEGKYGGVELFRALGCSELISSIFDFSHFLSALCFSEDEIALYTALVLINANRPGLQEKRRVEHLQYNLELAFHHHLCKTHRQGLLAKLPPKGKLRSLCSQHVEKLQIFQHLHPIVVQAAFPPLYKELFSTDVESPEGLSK
Method in brief: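 Stable Schneider cell line, Gal4 DNA-binding domain fused to ROR gamma, UAS-luciferase. Cmpd 1 hr RT → CuSO4 700 uM final → 20 hr RT → luciferase reagent 10 min → luminescence.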
% is scaled to controls: 0 for no effect and ±100 for the full control effect; potency is read from the fitted curve at half-maximal effect.

Row | Structure (SMILES) | activity change, negative = inhibition | Potency
1 | COc1ccccc1NC(=O)C1=C(C)Nc2nc3ccccc3n2C1c1cccs1 (configuration not stated) |  | 11.2 µM (active)
2 | O=C(c1n[nH]c2c1CCC2)N1CCCC(Nc2cccc(F)c2)C1 (configuration not stated) | 23.1% (inactive) | 
3 | O=C(C[n+]1ccccc1)N/N=C/c1ccc(O)cc1 | 0.902% (inactive) | 
4 | COc1ccc(-n2ncc3c(SCC(=O)NNC(C)=O)ncnc32)cc1 | -14.4% (inactive) | 
5 | CC(C)n1c(O)c(N=Nc2ccccn2)c2ccccc21 |  | 8.91 µM (active)
6 | COc1ccc(CN2CCN(C(=O)CCC(=O)Nc3nnc(C(C)C)s3)CC2)cc1F | 21.6% (inactive) | 
7 | O=C(COC(=O)c1ccccn1)Nc1cccc2ccccc12 | -8.28% (inactive) | 
8 | C/C(=N\NC(N)=S)c1ccncc1 | -38.1% (inactive) | 
9 | CC(Oc1ccccc1[N+](=O)[O-])C(=O)N/N=C/c1ccoc1 (configuration not stated) | -10.5% (inactive) | 
10 | O=C(Cn1cnc2ccccc21)Nc1ccccc1-c1ccccc1 | 20.3% (inactive) | 
11 | CC(C)(COC(=O)Nc1ccccc1)COC(=O)Nc1ccccc1 | -2.91% (inactive) | 
12 | O=C(Cc1nc2ccccc2[nH]c1=O)c1ccc(Cl)cc1 | 32.2% (inactive) | 
13 | COc1ccc(C(=O)NNS(=O)(=O)c2ccc(C)cc2)cc1 | -13.6% (inactive) | 
14 | COC(=O)c1ccc(C(=O)Nc2cc(Cl)ccc2Cl)cc1NC(=O)c1ccccc1C |  | 11.2 µM (active)
15 | COc1ccccc1/C=N\Nc1cc(C)nc(-n2nc(C)cc2C)n1 |  | 0.251 µM (active)
16 | Cc1cc2[nH]ncc2cc1NC(=S)NC(=O)c1ccccc1 | -29.8% (inactive) | 
17 | CCOc1ccccc1Nc1ccc2nonc2c1[N+](=O)[O-] | 7.05% (inactive) | 
18 | CC1(C)CCCC2=C1CC1C(=O)N(c3ccccc3)C(=O)C1C2 (configuration not stated) | -12.1% (inactive) | 
19 | O=C(NCCOCc1ccc(Cl)cc1)c1ncn[nH]1 | -4.46% (inactive) | 
20 | CC(=O)Nc1ccc(-c2nc3ccccc3o2)cc1 | -26.3% (inactive) | 
21 | COc1ccc(/C(C)=N/NC(=O)c2ccc3nc[nH]c3c2)cc1 | 1.35% (inactive) | 
22 | COc1ccc(-c2nnc(SCC(=O)NC3CCCCC3)o2)cc1OC | -18.5% (inactive) | 
23 | O=C(CSCc1ccccc1Cl)NNC(=O)c1ccccc1 | 8.21% (inactive) | 

Row | Structure (SMILES) | activity change, negative = inhibition | Potency
24 | CC(=O)Nc1ccc(S(=O)(=O)Oc2ccc(Br)cc2C(=S)N2CCOCC2)cc1 | 7.9% (inactive) | 
25 | Cc1cccc(C(=O)NCCCN(C)CCCNC(=O)c2cccc(C)c2)c1 | -5.29% (inactive) | 
26 | CCCCC1(C(=O)OCC)NC(c2ccc(O)cc2)C2C(=O)N(c3ccccc3)C(=O)C21 (configuration not stated) | -1.09% (inactive) | 
27 | Nc1ccc(-c2sc(N)nc2-c2ccccc2)cc1 | -17.2% (inactive) | 
28 | Cc1csc(NC(=O)Nc2ccccc2[N+](=O)[O-])n1 | -4.77% (inactive) | 
29 | COC(=O)C1=C(C)OC(N)=C(C#N)C1c1cc(OC)ccc1OC (configuration not stated) | -29.4% (inactive) | 
30 | N#CC(C(=O)c1ccc(S(=O)(=O)N2CCCCCC2)cc1)c1nc2ccccc2[nH]1 (configuration not stated) |  | 12.6 µM (active)
31 | COc1ccc(C2=NS(=O)(=O)N(C)C(C(=O)N(C)Cc3ccccc3)=C2)cc1 | 10.9% (inactive) | 
32 | CCN(C(=O)CSc1nnc(-c2ccncc2)o1)c1ccccc1 | -0.118% (inactive) | 
33 | CCN1CCN(C(=O)C2CCCN(S(=O)(=O)c3ccc(OC)c(OC)c3)C2)CC1 (configuration not stated) | -7.37% (inactive) | 
34 | COc1ccc(C(=O)Nc2ccc(N3CCC(C)CC3)cc2)cc1Br | 4.83% (inactive) | 
35 | O=C(Nc1nnc(-c2ccc(F)cc2)s1)c1c(F)cccc1Cl | -37.9% (inactive) | 
36 | COc1ccc(-c2nnc3n2CCCCC3)cc1 | -7.74% (inactive) | 
37 | COc1cc2cc(CN(CCN3CCCC3)C(=O)Nc3ccccc3Cl)c(=O)[nH]c2cc1OC | -28.4% (inactive) | 
38 | O=C(O)COc1ccc(-c2nccc(-c3cccs3)n2)cc1 |  | 5.62 µM (active)
39 | Cc1cccc(-n2c(C)cc(/C=N/NC(N)=S)c2C)c1 |  | 3.55 µM (active)
40 | O=C1c2ccccc2NC(c2ccccc2O)N1NS(=O)(=O)c1ccccc1 (configuration not stated) | -4.74% (inactive) | 
41 | CC(=O)N1CCOc2ccc(S(=O)(=O)N3CCN(c4cccc(C(F)(F)F)c4)CC3)cc21 | 30.8% (inactive) | 
42 | CC(C)Oc1ccc(CCc2n[nH]c(=S)n2Cc2ccccc2)cc1 |  | 3.16 µM (active)
43 | Cc1ccc2c(c1)N(S(=O)(=O)c1cc(-c3cc(C)no3)ccc1C)CCO2 | -5.72% (inactive) | 
44 | O=C(NCCc1c[nH]c2ccccc12)C1CCN(Cc2ccc(Br)cc2)CC1 | 65.5% (inactive) | 
45 | Cc1cccc(N(Cc2ccccc2)C(=O)c2ccccc2F)c1 | 2.6% (inactive) | 
46 | CNc1nc(-c2ccccc2OC)nc2ccccc12 | -40.8% (inactive) | 

Row | Structure (SMILES) | activity change, negative = inhibition | Potency
47 | O=C(/C=C/Sc1ncn[nH]1)c1ccc(Cl)cc1 |  | 4.47 µM (active)
48 | Cc1cc(-n2nc(C)cc2C)n2nc(C)c(-c3ccccc3)c2n1 | -12.8% (inactive) | 
49 | COc1ccc(S(=O)(=O)n2nc(C)c(S(=O)(=O)N3CCOCC3)c2C)cc1 | -14.8% (inactive) | 
50 | CNC[C@H](CC1CCCCC1)NC[C@H](NCCC1CCCC1)[C@H](C)O | -39.4% (inactive) | 
51 | O=C(CCN1CCN(c2ccccc2)CC1)NNC(=S)Nc1ccccc1 |  | 10 µM (active)
52 | COc1cccc(CN(C)CC2CCCN(CCc3ccc(Cl)cc3)C2)c1OC (configuration not stated) | -32% (inactive) | 
53 | C/C(N)=C(/C#N)C(=O)COC(=O)C1=NN(c2ccccc2)C(=O)CC1 | 10.9% (inactive) | 
54 | CCN(CC)CCn1c(N)c(S(=O)(=O)c2ccccc2)c2nc3ccccc3nc21 | -4.59% (inactive) | 
55 | CCCC(=O)Nc1nnc(-c2ccccc2)o1 |  | 7.94 µM (active)
56 | CCC1Oc2ccccc2N(CC(=O)NCCCN2CCN(CC)CC2)C1=O (configuration not stated) | 1.84% (inactive) | 
57 | Cc1c(Cl)c([N+](=O)[O-])nn1CC(=O)NCCCN1CCOCC1 | 4.93% (inactive) | 
58 | CN1CCN(Cc2nc3cc(NC(=O)COc4ccc([N+](=O)[O-])cc4)ccc3n2C)CC1 | -7.74% (inactive) | 
59 | Cc1cccc(OCC(=O)Nc2ccccc2F)c1 | -0.216% (inactive) | 
60 | COc1ccc(-n2c(=O)[nH]c3cc(C(=O)NCCc4ccc(OC)c(OC)c4)ccc3c2=O)c(OC)c1 | 27.9% (inactive) | 
61 | O=C(Nc1ccccc1)Nc1nc2ccccc2s1 | -23.2% (inactive) | 
62 | CS(=O)(=O)N(CC(=O)N1CCOCC1)c1cccc(Cl)c1Cl | -9.65% (inactive) | 
63 | CCS(=O)(=O)c1cc([N+](=O)[O-])c(Sc2ccccc2N)s1 |  | 7.94 µM (active)
64 | CCOc1cc(NC(=O)c2ccccc2C(=O)O)c(OCC)cc1NC(=O)c1ccccc1F | 19.6% [at 1.91 µM] (inactive) | 
65 | CCOc1ccccc1NC(=S)N1CCN(c2cccc(C)c2C)CC1 |  | 6.31 µM (active)
66 | CC1(C(=O)O)CCC(C(=O)Nc2ccc(Cl)c(Cl)c2)C1(C)C (configuration not stated) | -9.86% (inactive) | 
67 | CC(=O)Nc1cccc(OCC(=O)/C=C2\N(C)c3ccccc3C2(C)C)c1 |  | 7.08 µM (active)
68 | Cn1c(CCCOc2ccc(Cl)cc2Cl)n[nH]c1=S |  | 6.31 µM (active)
69 | Cc1cc(C)c(OCC(=O)N/N=C/c2ccco2)c(C)c1 | -10.1% (inactive) | 

Row | Structure (SMILES) | activity change, negative = inhibition | Potency
70 | O=[N+]([O-])c1ccccc1N/N=C1\CCc2ccccc21 | 22.6% (inactive) | 
71 | Cc1nc(-c2ccccc2)sc1C(=O)/C=C/N(C)C | 1.56% (inactive) | 
72 | Cc1cccc(NC(=O)c2cccc(C(F)(F)F)c2)c1 | 21% (inactive) | 
73 | Nc1cc(N)nc(SCc2cccc(F)c2)n1 | 19.2% (inactive) | 
74 | Cc1ccc(NC(=O)c2cc3ccccc3o2)cc1 | -8.5% (inactive) | 
75 | Cc1cccn2c(=O)c(C=O)c(Nc3ccc(S(N)(=O)=O)cc3)nc12 | -41.3% (inactive) | 
76 | COc1ccc2c(-c3ccccc3)cc(SCC(=O)N(C)C3CCS(=O)(=O)C3)nc2c1 (configuration not stated) |  | 10 µM (active)
77 | O=[N+]([O-])c1cccc2ncccc12 | 24.3% (inactive) | 
78 | O=C(N/N=C/c1ccc2c(c1)OCO2)C(=O)N1CCCC1 | -1.04% (inactive) | 
79 | COC(=O)c1c(C)[nH]c(C(=O)/C=C/c2ccc(Cl)cc2)c1C |  | 0.282 µM (active)
80 | C/C(=N\NC(=S)NCc1ccccc1)C1CCCCC1 |  | 0.224 µM (active)
81 | Cc1ccc(NC(=S)Nc2ccc(F)cc2)cc1 |  | 11.2 µM (active)
82 | COCCN1CCN(C(=O)c2cc(COc3ccc(F)cc3Cl)on2)CC1 | 4.15% (inactive) | 
83 | CC(C)c1cc(C(=O)N/N=C/C(Br)=C/c2ccccc2)n[nH]1 | -8.97% (inactive) | 
84 | COc1ccc(NC(=O)Cn2ncn3c(cc4ccccc43)c2=O)c(OC)c1OC | 5.63% (inactive) | 
85 | Cc1nc2ccccc2n1CC(=O)N/N=C/c1cccs1 | -16.8% (inactive) | 
86 | N#CNC1=NCN(CCc2ccccc2)CN1 | -13.1% (inactive) | 
87 | CCOC(=O)C(C)Sc1nc2ccccc2c(=O)n1CC1CCCCC1 (configuration not stated) | 13.1% (inactive) | 
88 | O=C(NCC(=O)N1CCN(c2ccccc2O)CC1)c1ccc2ccccc2c1 | 6.01% (inactive) | 
89 | CCS(=O)(=O)N1Cc2ccccc2CC1C(=O)Nc1nc2ccc(F)cc2s1 (configuration not stated) |  | 4.47 µM (active)
90 | Cc1coc(C)c1C(=O)CC1(O)C(=O)N(C)c2ccc(Cl)cc21 (configuration not stated) | 12.2% (inactive) | 
91 | CN(C(=O)COC(=O)CNC(=O)C12CC3CC(CC(C3)C1)C2)c1ccccc1 | -18.9% (inactive) | 
92 | Cc1cccc2[nH]c(CN(C)C(=O)C3CCC(=O)N(CCc4ccccc4)C3)nc12 (configuration not stated) | -19.4% (inactive) | 

Row | Structure (SMILES) | activity change, negative = inhibition | Potency
93 | O=C(/C=C/c1cn(-c2ccccc2)nc1-c1ccc2c(c1)OCCO2)NCCCN1CCOCC1 |  | 17.8 µM (active)
94 | c1ccc(CCN2CN=C(Nc3nc4ccccc4o3)NC2)cc1 | 0% (inactive) | 
95 | CCOC(=O)C1CCCN(CCSc2ccc(C)cc2)C1 (configuration not stated) | -23% (inactive) | 
96 | CCOc1cc(NC(=S)NCCCOC)c(OCC)cc1NC(=O)c1ccco1 |  | 20 µM (active)
97 | Fc1ccc(NC(=S)N2CCc3[nH]c4ccccc4c3C2)cc1 | -5.26% (inactive) | 
98 | CCCCCN(C(=O)CCC(=O)OCC(=O)NCc1ccc(OC)cc1)c1c(N)n(CCCC)c(=O)[nH]c1=O | 12.4% (inactive) | 
99 | Oc1ccc(/C=N/Nc2nc(-c3ccccc3F)nc3ccccc23)c(O)c1 |  | 10 µM (active)
100 | COc1cccc(NC(=O)CN(C)C(=O)Cc2ccc(Cl)cc2Cl)c1 | 3.05% (inactive) | 
101 | CCc1cccc(OC2OC(CO)C(O)C(O)C2NC(C)=O)c1 (configuration not stated) | -2.24% (inactive) | 
102 | CN1CCN(C(=O)CCc2nc(-c3ccc(Cl)cc3)no2)CC1 | 22.4% (inactive) | 
103 | COCC(=O)N1CCCC(C(=O)c2ccc(C(F)(F)F)cc2)C1 (configuration not stated) |  | inactive
104 | O=C1CCC(C(=O)N2CCN(c3ccccc3Cl)CC2)CN1CC1CCCCC1 (configuration not stated) | 34.9% (inactive) | 
105 | C/[N+]([O-])=C\c1ccc([N+](=O)[O-])o1 |  | 11.2 µM (active)
106 | CCc1ccc(C(=O)NC(=S)Nc2ccccc2N2CCOCC2)cc1 |  | 3.55 µM (active)
107 | CCCc1cc(=O)[nH]c(SCC(=O)Nc2sc3c(c2C#N)CCCC3)n1 | 33.4% (inactive) | 
108 | COC(=O)c1sc(=S)n(-c2ccccc2)c1N | 0.645% (inactive) | 
109 | O=C(CN1CCN(C(=O)C2CCCO2)CC1)Nc1c(Cl)cccc1Cl (configuration not stated) | 6% (inactive) | 
110 | CC(C)(C)c1cc(C(=O)N/N=C/c2ccc([N+](=O)[O-])s2)n[nH]1 | -30.6% (inactive) | 
111 | Cc1ccc(NC(=O)NC(=O)c2ccccc2)cc1F | 8.25% [at 1.91 µM] (inactive) | 
112 | Cc1ccc(CNC(=O)Cn2cnc(S(=O)(=O)N3CCCCC3)c2)o1 | -12.9% (inactive) | 

Reference: PubChem BioAssay AID2551 (National Center for Advancing Translational Sciences (NCATS), 2010)
